Assay outcomes as filed in PubChem.
PrPC surface inh: reduces human prion protein on the cell surface | P04156 | AID 720596 | inhibition, % at 13.8 µM | hit rate 0.43% among 370,000 | cell surface PrPC, TR-FRET read-out; in the data active means inhibition above about 24%
BJeLR lethal: kills HRASV12-expressing BJeLR cells. BJeLR (HRASV12) viability, CellTiter-Glo ATP luminescence, 48 h. hit rate 0.17% among 300,000. AID 1554. inhibition, % (concentration not given with the values); in the data active means inhibition above about 50%; inconclusive means no clear call, values can overlap the other calls
PriA SSB inh: inhibitors of Klebsiella pneumoniae PriA binding to SSB C-terminal tail. AlphaScreen SSBct-PriA binding, biotinylated peptide. inhibition, % at 33 µM. hit rate 0.6% among 430,000; in the data active means inhibition mostly above about 37%, no sharp cut-off; inactive means mostly below about 20%
Y pestis TopoI: blocks Yersinia pestis topoisomerase I activity; Y. pestis Topo-I cleavage product accumulation, plate reader; activity, % at 10 µM; hit rate 0.064% among 360,000; AID 504884; in the data active means activity above about 50%, passing the limit was not always enough; inconclusive means no clear call, values can overlap the other calls
PrP 5UTR inh: inhibition of PrP 5' UTR reporter expression; cell-based PrP 5' UTR mRNA reporter, plate reader; inhibition, % (test concentration not listed); hit rate 0.35% among 340,000; AID 488862; in the data active means inhibition above about 52%
PfHsp40 yeast: restores yeast growth despite PfHsp40 toxicity | AID 504582 | hit rate 0.68% among 340,000 | S. cerevisiae expressing PfHsp40, growth rescue, ATP luminescence | growth rescue, % at 12.5 µM; in the data active means growth rescue above about 28%, passing the limit was not always enough; inconclusive means no clear call, values can overlap the other calls;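 further: yeast W303a lacking pdr1 and pdr3 grown in galactose medium; growth measured after three days at 30 °C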
PrP 5UTR single: prion 5' UTR mRNA inhibition, cherry-pick retest. inhibition, % at 2.5 µM. hit rate 48% among 1,100. shares compounds with PrP 5UTR inh. cell-based prion protein 5' UTR reporter, plate reader; in the data active means inhibition above about 54%; inconclusive means no clear call, values can overlap the other calls
A number is an active result; i = inactive; ? = inconclusive; nt = not tested or not shown. An excerpt weighted towards active compounds, which were near 1.7% of everything screened.

SMILES	PrPC surface inh	BJeLR lethal	PriA SSB inh	Y pestis TopoI	PrP 5UTR inh	PfHsp40 yeast	PrP 5UTR single
O=C(COc1ccccc1F)N1CCN(Cc2nc3ccccc3n2Cc2ccccc2)CC1	nt	nt	i	nt	nt	nt	nt
Clc1ccc(OCc2nn3c(C4CCCCC4)nnc3s2)cc1	i	i	i	54	i	i	nt
Cc1ccsc1C=NNc1cccc(C(=O)O)c1	nt	nt	i	nt	nt	nt	nt
CC[C@@H](C)[C@H](C(CC(=O)N1CCCC1[C@@H](OC)[C@H](C)C(=O)N[C@H](Cc1ccccc1)c1nccs1)OC)N(C)C(=O)[C@H](NC(=O)[C@@H](C(C)C)N(C)C)C(C)C (stereo not given in full)	i	nt	i	i	56	i	92
N#CC1=C(N)Oc2c(ccc3ccccc23)C1c1ccsc1 (stereo not given)	i	i	i	i	77	i	88
NCC(CCC(=O)O)C(F)(F)F (stereo not given)	nt	nt	i	nt	nt	nt	nt
Nc1nc(CCl)nc(Nc2ccc3ccccc3c2)n1	i	114.0	i	i	i	i	nt
COc1ccc(OC)c(-c2nnc3n2N=C(c2ccc(OC)c(OC)c2)CS3)c1	i	nt	i	i	56.5	i	82.8
CN1CCN(CC(=O)Nc2cccc(S(=O)(=O)N(C)c3ccccc3)c2)CC1	i	nt	i	i	91	i	i
N=c1c2c(n(Cc3ccc([N+](=O)[O-])cc3)c3c1CCC3)CCCC2	i	i	i	i	80.0	i	i
O=C(OCc1cc(-c2cccs2)on1)c1c(F)cccc1Cl	nt	nt	i	nt	nt	nt	nt
Cn1c(=N)n(CC(=O)c2ccc(Cl)c(Cl)c2)c2ccccc21	i	i	i	i	61	i	i
Cc1cccc(-n2ncc3c(N(C)C4CCCCC4)ncnc32)c1	i	i	i	i	78	i	69
Cc1cc(C)nc(SCc2cc(=O)c(OC(=O)c3ccco3)co2)n1	i	i	i	i	i	i	nt
CCCCNc1c([N+](=O)[O-])cc(C(=O)O)cc1[N+](=O)[O-]	i	i	i	i	i	i	nt
O=C(NN=Cc1ccc(O)cc1O)C1CC1	nt	nt	i	nt	nt	nt	nt
Cc1ccc2oc(/N=C(\N)NC(=O)C(C)(C)C)nc2c1	i	i	nt	i	90.5	i	84.9
COc1ccc(C2=Nn3c(nnc3-c3ccccc3)SC2)cc1OC	i	i	i	i	i	i	nt
Clc1ccccc1[C@@H]1COCCN1	nt	nt	i	nt	nt	nt	nt
CC1(C(=O)O)CC12c1ccccc1-c1ccccc12 (stereo not given)	i	nt	i	i	62	i	i
O=C(c1cc2ccccc2o1)N(CCN1CCOCC1)c1nc2c(C(F)(F)F)cccc2s1	nt	nt	i	nt	nt	nt	nt
O=C(CSc1ccc2ccccc2n1)Nc1ccc2c(c1)OCCO2	nt	nt	i	nt	nt	nt	nt
COc1ccc(OC)c(C2CC(=NO)C(C)C(c3cc(OC)ccc3OC)N2)c1 (stereo not given)	nt	nt	i	nt	nt	nt	nt
O=C(Nc1nc(-c2ccccc2)c(CN2CCOCC2)s1)c1ccccc1	nt	nt	i	nt	nt	nt	nt
Cc1ccc(C)c(NC(=O)CSc2nncc3ccccc23)c1	nt	nt	i	nt	nt	nt	nt
SMILES	PrPC surface inh	BJeLR lethal	PriA SSB inh	Y pestis TopoI	PrP 5UTR inh	PfHsp40 yeast	PrP 5UTR single
Cc1cc(/C=N/Nc2ncnc(N)c2[N+](=O)[O-])c(C)n1-c1ccccc1	i	i	i	i	77	i	78
COc1ccc(C(=O)COC(=O)CN2CC(=O)Oc3ccccc32)cc1Br	i	nt	80	i	i	i	nt
COc1ccc2cc(C(N)=O)/c(=N\NC(=O)c3ccccc3)oc2c1	i	i	nt	i	53	i	i
O=C(Nc1ccc(Cl)cc1)c1cccc(S(=O)(=O)Nc2ccccn2)c1	i	i	i	i	i	i	nt
C=CC[n+]1c(-c2ccc(C)cc2)csc1Nc1ccc(NC(C)=O)cc1	i	i	i	i	71	i	59
CCC(=O)N1CCc2ccc(NS(=O)(=O)c3ccc4c(c3)OCCO4)cc2C1	nt	nt	i	nt	nt	nt	nt
Cc1cc(NC(=O)CSc2nc(-c3ccco3)cc(C(F)(F)F)n2)no1	i	i	i	i	67	i	90
Cc1ccc(-n2cccn2)c(CN2CCCC(CNC(=O)c3ccc(F)cc3)C2)c1 (stereo not given)	i	i	i	i	80	i	i
